Screening data: PubChem BioAssay, Sanford-Burnham Center for Chemical Genomics
In the library only some 3% were active in any assay of this set; here they are far more common.
SENP7 block – SENP7 protease inhibitors, primary screen, biochemical, luminescence, uHTS | Sentrin-specific protease 7 (Homo sapiens), Q9BQF6 | recombinant SENP7, Z-RLRGG-aminoluciferin luminescence, 40 min | inhibition, % at 5 µM | 330,000 compounds, 1.5% hits;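 active means inhibition above about 50% at the single test dose, limit read from the data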;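 further: plate controls were DMSO with enzyme for no effect and no enzyme buffer wells for full effect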
SENP8 block-1 – human SENP8 protease inhibitors, primary screen, biochemical, fluorescence, Nedd8 protein substrate, uHTS; AID 602440, 2012; 360,000 compounds, 0.64% hits; recombinant SENP8; inhibition, % at 20 µM; in the data active means inhibition mostly above about 40%, no sharp cut-off; inactive means mostly below about 27%
PPC-1+TRAIL kill – compounds killing PPC-1 cancer cells with TRAIL present, primary screen, TRAIL potentiator project, ATPLite luminescence, uHTS; 220,000 compounds, 0.41% hits; PPC-1 cells + TRAIL, ATPLite viability luminescence; cell killing (% activity), % at 4 µM or 5 µM;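 active means cell killing above 50% in the first pass at 4 µM, then a duplicate retest at 5 µM averaging 50% or more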;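 further: plate controls were cells with TRAIL plus DMSO for no effect and medium-only wells lacking cells for full effect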
TRAIL sens C8 – viability loss with TRAIL in NB7+C8 cells, primary screen, TRAIL sensitizer project, cell-based, ATPlite luminescence | 360,000 compounds, 1% hits | inhibition (viability loss, TRAIL sensitization), % at 10 µM;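 active means compounds causing at least 50% loss of cell viability in the single-dose screen, relative to plate controls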
SENP6 block – SENP6 protease inhibitors, primary screen, biochemical, luminescence, uHTS; inhibition, % at 10 µM; Sentrin-specific protease 6 (Homo sapiens), Q9GZR1; Recombinant SENP6 catalytic domain, aminoluciferin luminescence; 330,000 compounds, 1.8% hits;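 active means inhibition above about 50% at the single tested dose, limit read from the data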;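 further: plate controls were DMSO wells with enzyme for no effect and DMSO wells lacking enzyme for full effect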
Target sequence (Q9GZR1 628-1112 limits assumed): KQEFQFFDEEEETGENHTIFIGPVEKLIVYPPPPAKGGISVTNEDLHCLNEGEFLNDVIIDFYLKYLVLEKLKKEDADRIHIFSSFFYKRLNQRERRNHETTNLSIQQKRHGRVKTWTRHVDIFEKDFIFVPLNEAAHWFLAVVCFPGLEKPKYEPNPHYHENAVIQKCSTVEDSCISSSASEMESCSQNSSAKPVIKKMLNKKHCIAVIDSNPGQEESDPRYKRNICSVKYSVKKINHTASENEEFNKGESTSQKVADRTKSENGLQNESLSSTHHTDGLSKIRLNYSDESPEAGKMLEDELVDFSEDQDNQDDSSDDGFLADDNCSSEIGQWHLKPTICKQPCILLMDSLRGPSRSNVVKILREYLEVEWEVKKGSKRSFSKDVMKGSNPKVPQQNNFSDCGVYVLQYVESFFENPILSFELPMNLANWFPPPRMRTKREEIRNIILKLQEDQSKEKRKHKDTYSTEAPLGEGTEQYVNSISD
SENP8 block-2 – SENP8 protease inhibitors, primary screen, biochemical, luminescence | Sentrin-specific protease 8 (Homo sapiens), Q96LD8 | purified SENP8, Z-RLRGG-aminoluciferin cleavage | inhibition, % at 10 µM | 330,000 compounds, 1.2% hits; in the data active means inhibition above about 50%
SENP8 conf – SENP8 protease inhibitors, retest, confirmation, biochemical, luminescence, single concentration; shares compounds with SENP7 block; Recombinant SENP8, Z-RLRGG-aminoluciferin luminescence, 60 min; inhibition, % at 12.5 µM; 6,200 compounds, 40% hits;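 active means mean inhibition across replicates above about 50%, limit read from the data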
SENP6 confirm – SENP6 protease inhibitors, confirmation, biochemical, luminescence, single concentration | shares compounds with SENP7 block | recombinant SENP6, Z-RLRGG-aminoluciferin luminescence | inhibition, % at 12.5 µM | 6,200 compounds, 58% hits | AID 488915, 2010
SENP7 confirm – SENP7 protease inhibitors, retest, confirmation, biochemical, luminescence, single concentration. recombinant SENP7, Z-RLRGG-aminoluciferin luminescence, 40 min. inhibition, % at 12.5 µM. 6,200 compounds, 69% hits. shares compounds with SENP7 block. AID 488917, 2010
Casp3 SENP sel – caspase-3 protease inhibitors, confirmation, selectivity assay for SENP inhibitor project, biochemical, single concentration; shares compounds with SENP7 block; purified caspase-3, Z-DEVD-aminoluciferin luminescence, 60 min; inhibition, % at 12.5 µM; 6,200 compounds, 60% hits;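 active means mean inhibition above about 50%, limit read from the data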;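 further: plate controls were enzyme with DMSO for no effect and wells without caspase-3 for full effect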
Target sequence (P42574 28-227 limits assumed): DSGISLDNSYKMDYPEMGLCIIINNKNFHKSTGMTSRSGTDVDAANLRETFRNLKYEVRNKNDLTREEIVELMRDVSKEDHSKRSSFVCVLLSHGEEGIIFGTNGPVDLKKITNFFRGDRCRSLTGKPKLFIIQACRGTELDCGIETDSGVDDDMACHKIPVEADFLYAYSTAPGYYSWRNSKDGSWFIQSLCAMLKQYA
Luc interf – interferes with luciferase luminescence in SENP counter-screen. shares compounds with SENP7 block. Pre-incubated SENP8/Z-RLRGG-aminoluciferin, luciferase luminescence interference. inhibition, % at 12.5 µM. 6,200 compounds, 39% hits. AID 488919;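 active means mean inhibition above about 50% when retested at one dose, limit read from the data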;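 further: plate controls were DMSO wells with completed reaction for no effect and substrate without enzyme for full effect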
* = called active by the depositor; . = not tested or not shown.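 How the source made its calls, unless noted: active means mean inhibition above about 50% in the one-dose retest (limit read from the data); inactive means the rest.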

SMILES | SENP7 block | SENP8 block-1 | PPC-1+TRAIL kill | TRAIL sens C8 | SENP6 block | SENP8 block-2 | SENP8 conf | SENP6 confirm | SENP7 confirm | Casp3 SENP sel | Luc interf
N/C(=N\OC(=O)c1ccccc1F)c1cccc([N+](=O)[O-])c1 | 64* | 19 | . | 9 | 13 | 34 | 24 | 44 | 78* | 51* | 43
CCCCCc1ccc(-c2ccc(/C=C/C(=O)O)cc2)nc1 | 7 | -33 | 44 | 82* | 76* | 45 | 76* | 68* | 88* | 28 | 28
Cc1ccc(NC(=O)C2CCCN2C(=O)NC2CCCCC2)cc1 (centres undefined) | 1 | -9 | 14 | 32 | 4 | -3 | . | . | . | . | .
O=C(/C=C/c1ccco1)Nc1cccnc1Cl | 54* | -2 | 21 | 10 | 58* | 48 | 58* | 56* | 86* | 85* | 63*
COc1cc(-c2ccc(Nc3ccccc3C(=O)O)c(OC)c2)ccc1Nc1ccccc1C(=O)O | 3 | 30 | 11 | 24 | 74* | 60* | -9 | 55* | 24 | 8 | 69*
COc1ccc(/C=N/NC(=O)c2cccc(NC(C)=O)c2)c(OC)c1 | -3 | -112 | . | -2 | -2 | 25 | . | . | . | . | .
c1ccc(Cc2nc3ccccc3[nH]2)cc1 | 10 | 12 | . | -8 | -6 | 1 | . | . | . | . | .
N/C(=N\OC(=O)c1cccc(Cl)c1)c1ccccn1 | 94* | 11 | 40 | 56* | 92* | 87* | 90* | 90* | 100* | 95* | 45
COc1ccc(/C=C2\SC(=S)N(CCCC(=O)N3CCN(C)CC3)C2=O)cc1 | 28 | 13 | . | -13 | 70* | 39 | 57* | 53* | 76* | 54* | 52*
O=C(Nc1ccc(F)cc1F)c1cc2ccccc2oc1=O | 63* | 17 | . | 25 | 28 | 7 | 7 | 6 | 46 | 54* | 23
CCOc1ccccc1-n1nnnc1SCC(=O)NCc1ccco1 | -3 | 7 | 15 | -10 | -25 | -4 | . | . | . | . | .
O=C(Nc1ccc(F)cc1)/C(Cl)=C/c1ccccc1 | 88* | 11 | 20 | 9 | 3 | 79* | -11 | 79* | 96* | 72* | 14
COc1ccccc1C(=O)NC(CCSC)C(=O)NCc1ccncc1 (centres undefined) | -10 | 13 | . | 2 | -13 | 0 | . | . | . | . | .
O=C(N/N=C\c1ccc(Cl)cc1)C1=NOC2COC3(CCN(c4ccc([N+](=O)[O-])cc4)CC3)OCC12 (centres undefined) | 9 | 28 | 5 | 11 | 8 | 10 | . | . | . | . | .
NC(=O)Nc1ccc(C(=O)OCC(=O)Nc2sccc2C(N)=O)cc1 | -2 | -5 | . | 19 | 3 | -3 | . | . | . | . | .
Cc1ccc(-c2nc(-c3cccnc3)no2)cc1 | 82* | 26 | 26 | 40 | 81* | 66* | 72* | 81* | 98* | 86* | 67*
Cc1ccc(C2(C)NC(=O)N(CC(=O)NC3CCCCC3)C2=O)cc1 (centres undefined) | 6 | -11 | . | 16 | -1 | -2 | . | . | . | . | .
COc1ccc(NC(=O)c2cc3ccccc3cc2O)cc1 | 13 | 20 | . | 30 | 51* | 50 | 25 | 33 | 88* | 44 | 8
CCN(CC)c1ccc(Nc2nc(-c3cccnc3)cs2)cc1 | 11 | 16 | . | -12 | 62* | 57* | 56* | 52* | 88* | 47 | 22
Cc1cc(C)nc(CCNC(=O)c2cc(COc3c(C)cccc3C)on2)n1 | 4 | 3 | . | 6 | -2 | -5 | . | . | . | . | .
CCOc1ccc(NC(=O)c2cc(C3CC3)nc3c2cnn3C(C)C)cc1OC | 4 | -15 | . | 11 | -2 | 0 | . | . | . | . | .
Cc1ccc(C(=O)NCC(C)NC(=O)c2ccc(C)c(C)c2)cc1C (centres undefined) | 8 | 12 | . | 1 | -23 | 2 | . | . | . | . | .
COc1ccc(/C=C/C(=O)c2ccc3c(c2)OCO3)c(OC)c1 | 83* | -112 | 49 | 56* | 84* | 45 | 87* | 78* | 94* | 50 | 66*
CCC(c1nnnn1-c1ccc2c(c1)OCCO2)N1CCN(c2ccc(C)cc2)CC1 (centres undefined) | . | 13 | . | 6 | . | . | . | . | . | . | .
Clc1ccc(-c2nnc(N3CCCC3)nn2)cc1 | -5 | 13 | -10 | 10 | 68* | 2 | 38 | 41 | 58* | 55* | 10
SMILES | SENP7 block | SENP8 block-1 | PPC-1+TRAIL kill | TRAIL sens C8 | SENP6 block | SENP8 block-2 | SENP8 conf | SENP6 confirm | SENP7 confirm | Casp3 SENP sel | Luc interf
Cn1cccc1-c1nc2ccc([N+](=O)[O-])cc2[nH]1 | 58* | -10 | . | -2 | 62* | 46 | 51* | 52* | 85* | 62* | 62*
COc1cccc(N=Nc2c(C)[nH]n(-c3ccccc3)c2=O)c1 | 1 | 29 | . | -1 | 1 | 7 | . | . | . | . | .
O=C(Nc1cccc(-c2ccc(N3CCOCC3)nn2)c1)c1ccccc1 | 26 | -18 | . | 37 | 27 | 5 | . | . | . | . | .
COc1ccc2c(=O)c(Oc3ccc(C(=O)O)cc3)c(C(F)(F)F)oc2c1 | 8 | 14 | 32 | 1 | -2 | -5 | . | . | . | . | .
COc1ccc(/C=N/Nc2cc(N3CCCC3)nc(N3CCCC3)n2)cc1 | 38 | -15 | 17 | 31 | 52* | 14 | 16 | 51* | 34 | 4 | 3
O=C(N=c1nc2ccccn2s1)c1ccccc1 | 96* | -6 | 84* | 84* | 94* | 59* | 54* | 59* | 66* | 54* | 26
CC1(C)Cc2nc3sc(C(=O)NCCCO)c(N)c3cc2CS1 | 7 | -268 | 22 | 0 | 7 | -1 | . | . | . | . | .
Cc1cc(N2CCOCC2)nc2ccc(NC(=S)N3CCCCC3C)cc12 (centres undefined) | 13 | -368 | 15 | 2 | 55* | 29 | 4 | 6 | 7 | 1 | 3
Cc1nn2cc(-c3ccc(-c4ccccc4)cc3)nc2s1 | 58* | -118 | 26 | 18 | -1 | 13 | 3 | 11 | 6 | 8 | 6
O=C(COc1ccccc1)Nc1cc(Cl)ccc1Cl | -3 | 16 | . | 9 | 2 | -22 | . | . | . | . | .
NS(=O)(=O)c1ccc(CCNS(=O)(=O)c2ccc3c(c2)NC(=O)CO3)cc1 | -1 | 11 | . | 4 | 9 | -1 | . | . | . | . | .
